Laboratory results from PubChem BioAssay (EPA / NIEHS).
Calls of active or inactive are those of the source. How the source made its calls: active means hit-call score of the fitted dose curve at least 0.9, where 1 is the maximum; inactive means score below 0.9.

What was measured:
[1] = ATG_DR4_LXR_CIS: Attagene CIS-FACTORIAL HepG2 Assay for human Liver X Receptor (LXR), DR4 submotif (AID 2282929); conditions: HepG2 Attagene DR4 cis-reporter, mRNA transcription; AC50: actives raise or lower the signal unless noted; outcome: actives raise or lower the signal unless noted
Outline: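 Readout: reporter transcript fluorescence after RT-PCR and capillary electrophoresis, fitted bidirectionally against DMSO controls. Human HepG2 liver cells carried transiently transfected multiplexed reporter constructs; endogenous transcription factor activity measured 24 h post-dosing.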

[2] = target: Aryl hydrocarbon receptor (Homo sapiens) (UniProt P35869); test: ATG_Ahr_CIS: Attagene CIS-FACTORIAL HepG2 Assay for human Aryl Hydrocarbon Receptor (Ahr) (AID 2282930); conditions: HepG2 AhR cis-factorial reporter transcription; actives raise or lower the signal
Aryl hydrocarbon receptor (Homo sapiens), sequence (P35869 whole entry, looked up): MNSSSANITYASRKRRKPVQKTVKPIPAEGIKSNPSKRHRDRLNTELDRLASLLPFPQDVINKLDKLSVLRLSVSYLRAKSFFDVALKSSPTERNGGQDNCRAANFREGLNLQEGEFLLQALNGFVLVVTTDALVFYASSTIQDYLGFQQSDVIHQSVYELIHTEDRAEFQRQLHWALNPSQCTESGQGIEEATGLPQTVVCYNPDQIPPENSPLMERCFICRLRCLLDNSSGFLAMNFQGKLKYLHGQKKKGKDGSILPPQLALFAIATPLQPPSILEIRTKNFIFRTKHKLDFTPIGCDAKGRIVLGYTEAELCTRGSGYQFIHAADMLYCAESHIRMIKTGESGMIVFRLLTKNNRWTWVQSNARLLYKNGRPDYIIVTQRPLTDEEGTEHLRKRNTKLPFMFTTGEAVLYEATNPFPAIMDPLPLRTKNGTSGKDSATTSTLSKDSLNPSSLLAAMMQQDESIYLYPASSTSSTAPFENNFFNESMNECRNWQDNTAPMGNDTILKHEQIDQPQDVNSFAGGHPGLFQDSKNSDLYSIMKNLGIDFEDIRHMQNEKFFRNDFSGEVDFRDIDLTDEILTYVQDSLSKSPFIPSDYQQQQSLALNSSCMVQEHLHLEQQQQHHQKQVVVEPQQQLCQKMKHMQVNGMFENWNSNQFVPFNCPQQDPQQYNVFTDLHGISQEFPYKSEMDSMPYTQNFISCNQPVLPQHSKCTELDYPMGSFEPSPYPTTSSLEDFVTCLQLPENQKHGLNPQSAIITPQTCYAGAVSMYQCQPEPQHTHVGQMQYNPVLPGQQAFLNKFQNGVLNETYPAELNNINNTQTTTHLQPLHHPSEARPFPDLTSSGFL
Outline: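 Values derive from bidirectional fitting against DMSO negative control. Underlying signal: cis-element reporter mRNA in transiently transfected HepG2, harvested 24 h post-dose and measured by RT-PCR plus capillary electrophoresis.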

[3] = ATG_AP_1_CIS: Attagene CIS-FACTORIAL HepG2 Assay for human Activator Protein 1 (AP-1) (AID 2282931); conditions: HepG2 Attagene cis-factorial AP-1 reporter mRNA; actives raise or lower the signal
Outline: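 Reporter transcripts were measured 24 h after dosing by RT-PCR and capillary electrophoresis of fluorescent fragments. Cells: HepG2 carrying transfected cis-regulated reporter constructs reading endogenous factor activity. Gain or loss fitted against DMSO.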

[4] = ATG_AP_2_CIS: Attagene CIS-FACTORIAL HepG2 Assay for human Activator Protein 2 (AP-2) (AID 2282932); conditions: HepG2 AP-2 cis-reporter, Attagene transcription factor profiling; AC50: actives raise or lower the signal unless noted; outcome: actives raise or lower the signal unless noted
Outline: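 Cells (HepG2) transfected with promoter-driven reporter constructs, treated 24 h. Total RNA reverse-transcribed, reporter cDNA PCR-amplified, FAM-labelled by primer extension, digested, resolved by capillary electrophoresis. Activity fitted both directions versus DMSO.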

[5] = ATG_BRE_CIS: Attagene CIS-FACTORIAL HepG2 Assay for human Bone Morphogenetic Protein (BMP) Response Element (BRE) (AID 2282933); conditions: HepG2 BMP response element reporter, Attagene transcription factor profiling; actives raise or lower the signal
Outline: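 Endogenous transcription factor activity at a BMP response element was monitored in transfected HepG2 cells 24 h after dosing. Fluorescent RT-PCR products were resolved by capillary electrophoresis, and activity was fitted in both directions versus DMSO.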

[6] = target: Retinoic acid receptor alpha (Homo sapiens) (UniProt P10276); test: ATG_DR5_RAR_CIS: Attagene CIS-FACTORIAL HepG2 Assay for human Retinoic Acid Receptor Alpha (RARE), DR5 submotif (AID 2282934); conditions: HepG2 Attagene cis-factorial RARE DR5 reporter, mRNA; actives raise or lower the signal
Retinoic acid receptor alpha (Homo sapiens), sequence (P10276 whole entry, looked up): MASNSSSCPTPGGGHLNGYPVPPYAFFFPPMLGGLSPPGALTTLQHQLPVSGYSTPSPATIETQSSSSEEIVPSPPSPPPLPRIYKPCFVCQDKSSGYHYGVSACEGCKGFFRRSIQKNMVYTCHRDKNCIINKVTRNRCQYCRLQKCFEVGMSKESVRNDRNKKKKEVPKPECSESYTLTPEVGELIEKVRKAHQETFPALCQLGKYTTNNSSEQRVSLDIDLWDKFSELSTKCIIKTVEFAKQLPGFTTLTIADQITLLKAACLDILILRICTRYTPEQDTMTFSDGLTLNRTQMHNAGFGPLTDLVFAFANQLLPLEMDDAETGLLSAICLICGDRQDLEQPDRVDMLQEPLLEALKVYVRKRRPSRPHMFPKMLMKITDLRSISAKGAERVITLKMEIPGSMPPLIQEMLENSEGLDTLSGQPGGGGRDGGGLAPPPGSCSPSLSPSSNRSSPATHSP
Outline: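 Endpoint fitted in both directions relative to DMSO as negative control. It reflects DR5 cis-element reporter mRNA induction in transiently transfected HepG2 cells, measured 24 h after dosing through RT-PCR and fluorescent capillary electrophoresis.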

[7] = target: Transcription factor E2F1 (Homo sapiens) (UniProt Q01094); test: ATG_E2F_CIS: Attagene CIS-FACTORIAL HepG2 Assay for human E2F Transcription Factor 1 (AID 2282935); conditions: HepG2 Attagene cis-reporter, E2F reporter RNA transcripts; actives raise or lower the signal
Transcription factor E2F1 (Homo sapiens), sequence (Q01094 whole entry, looked up): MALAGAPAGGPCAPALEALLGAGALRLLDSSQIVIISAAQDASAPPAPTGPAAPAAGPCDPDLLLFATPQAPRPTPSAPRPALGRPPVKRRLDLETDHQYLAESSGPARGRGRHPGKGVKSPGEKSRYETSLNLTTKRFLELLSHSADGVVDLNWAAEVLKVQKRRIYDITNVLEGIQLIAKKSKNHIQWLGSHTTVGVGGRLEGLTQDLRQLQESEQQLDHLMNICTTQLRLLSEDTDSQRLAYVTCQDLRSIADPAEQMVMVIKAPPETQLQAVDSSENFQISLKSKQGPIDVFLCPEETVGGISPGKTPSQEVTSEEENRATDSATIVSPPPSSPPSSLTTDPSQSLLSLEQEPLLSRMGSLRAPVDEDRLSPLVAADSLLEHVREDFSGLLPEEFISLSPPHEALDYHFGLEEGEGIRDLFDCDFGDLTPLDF
Outline: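 First, HepG2 cells were transfected with reporter transcription units. Next, they were dosed for 24 h. Then RNA was isolated, converted to cDNA, PCR-amplified, FAM-labeled, HpaI-digested and analyzed by capillary electrophoresis.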

[8] = ATG_E_Box_CIS: Attagene CIS-FACTORIAL HepG2 Assay for human Enhancer Box (E-box) (AID 2282936); conditions: HepG2 E-box cis-reporter transcription, actives raise or lower the signal
Outline: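 Endogenous transcription factor activity was sensed in human HepG2 liver cells through transfected cis-promoter reporter units. After 24 h of dosing, total RNA was reverse-transcribed and reporter cDNA resolved by capillary electrophoresis.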

[9] = ATG_M_61_CIS: Attagene CIS-FACTORIAL HepG2 Assay for M61 Transcription Factor (Internal Marker) (AID 2282937); conditions: HepG2 Attagene CIS-FACTORIAL M61 internal marker reporter; actives raise or lower the signal
Outline: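 Readout: fluorescent reporter mRNA fragments resolved by capillary electrophoresis after RT-PCR. Transiently transfected human HepG2 cells carried MRTU constructs reporting endogenous TF activity; 24 h chemical exposure; gain or loss of signal fitted relative to DMSO.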

[10] = ATG_EGR_CIS: Attagene CIS-FACTORIAL HepG2 Assay for human Early Growth Response 1 (EGR1) (AID 2282938); conditions: HepG2 Attagene CIS-FACTORIAL EGR reporter mRNA; actives raise or lower the signal
Outline: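 Read-out: fluorescent reporter-mRNA fragments resolved by capillary electrophoresis after RT-PCR, 24 h post-dose in transiently transfected HepG2. Endogenous transcription-factor activity reported via cis-element-regulated reporter units; gain or loss fitted relative to DMSO.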

[11] = ATG_M_19_CIS: Attagene CIS-FACTORIAL HepG2 Assay for M19 Transcription Factor (Internal Marker) (AID 2282939); conditions: HepG2 Attagene CIS-FACTORIAL M19 internal marker reporter; actives raise or lower the signal
Outline: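 Background-control endpoint from a multiplexed HepG2 reporter panel. Cells carrying cis-regulated reporter constructs are treated 24 h, then reporter transcripts are amplified, fluorescently labelled and sized by capillary electrophoresis. DMSO defines baseline.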

[12] = ATG_ERE_CIS: Attagene CIS-FACTORIAL HepG2 Assay for Estrogen Response Element (ERE) (AID 2282940); conditions: HepG2 ERE cis-reporter, Attagene RNA transcript; actives raise or lower the signal
Outline: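 Cells used were human hepatoma HepG2, transfected with multiple reporter transcription units under cis-regulatory promoters. Reporter mRNA, read 24 h post-dosing via fluorescent RT-PCR products on capillary electrophoresis, was fitted bidirectionally relative to DMSO.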

[13] = ATG_Ets_CIS: Attagene CIS-FACTORIAL HepG2 Assay for human Erythroblast Transformation Specific (ETS) (AID 2282941); conditions: HepG2 ETS cis-reporter transcription; AC50: actives raise or lower the signal unless noted; outcome: actives raise or lower the signal unless noted
Outline: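 Endogenous transcription factor activity read as reporter mRNA via RT-PCR and capillary electrophoresis, with gain or loss fitted bidirectionally against DMSO. Human HepG2 liver cells, transiently transfected CIS reporter constructs, 24 h exposure.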

[14] = target: Hepatocyte nuclear factor 3-beta (Homo sapiens) (UniProt Q9Y261); test: ATG_FoxA2_CIS: Attagene CIS-FACTORIAL HepG2 Assay for human Forkhead box A2 (FOXA2) (AID 2282942); conditions: HepG2 cis-reporter transcription factor activity, 24 h; actives raise or lower the signal
Hepatocyte nuclear factor 3-beta (Homo sapiens), sequence (Q9Y261 whole entry, looked up): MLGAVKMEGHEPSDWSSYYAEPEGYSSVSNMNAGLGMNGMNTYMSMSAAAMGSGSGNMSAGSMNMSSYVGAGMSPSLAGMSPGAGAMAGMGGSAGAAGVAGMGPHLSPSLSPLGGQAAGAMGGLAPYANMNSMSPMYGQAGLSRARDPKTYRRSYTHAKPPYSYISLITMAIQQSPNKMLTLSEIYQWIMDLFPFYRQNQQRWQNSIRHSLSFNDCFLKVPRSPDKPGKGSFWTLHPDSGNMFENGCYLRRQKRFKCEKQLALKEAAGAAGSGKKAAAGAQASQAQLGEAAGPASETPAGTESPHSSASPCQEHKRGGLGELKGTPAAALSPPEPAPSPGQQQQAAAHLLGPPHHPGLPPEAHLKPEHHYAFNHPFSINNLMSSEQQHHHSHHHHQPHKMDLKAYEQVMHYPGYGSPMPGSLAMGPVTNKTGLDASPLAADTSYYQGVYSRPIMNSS
Outline: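 Readout: fluorescent reporter transcripts resolved by capillary electrophoresis after RT-PCR. Transiently transfected HepG2, 24 h compound exposure, endogenous TF activity at cis promoter elements. Gain or loss of signal fitted relative to DMSO.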

[15] = ATG_FoxO_CIS: Attagene CIS-FACTORIAL HepG2 Assay for human Forkhead box O (FoxO) (AID 2282943); conditions: HepG2 Attagene cis-reporter, FoxO element, mRNA; actives raise or lower the signal
Outline: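 Values reflect reporter mRNA induction or loss in HepG2 cells 24 h post-dosing, fitted bidirectionally with DMSO as negative control and baseline. Detection used RT-PCR and fluorescence capillary electrophoresis.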

[16] = ATG_GLI_CIS: Attagene CIS-FACTORIAL HepG2 Assay for human Zinc Finger Protein GLI1 (AID 2282945); conditions: HepG2, Attagene cis-factorial reporter mRNA, GLI element; actives raise or lower the signal
Outline: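 HepG2 cells transiently transfected with cis-promoter multiplexed reporter units report endogenous transcription factor activity. After 24 h chemical exposure, reporter mRNA was quantified by RT-PCR, 6-FAM labelling, HpaI digestion and capillary electrophoresis, with bidirectional fitting against DMSO.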

[17] = target: Bile acid receptor (Homo sapiens) (UniProt Q96RI1); test: ATG_IR1_CIS: Attagene CIS-FACTORIAL HepG2 Assay for human Nuclear Receptor Subfamily 1 Group H Member 4 (NR1H4), IR1 submotif (AID 2282946); conditions: IR1 reporter transcription, actives raise or lower the signal
Bile acid receptor (Homo sapiens), sequence (Q96RI1 whole entry, looked up): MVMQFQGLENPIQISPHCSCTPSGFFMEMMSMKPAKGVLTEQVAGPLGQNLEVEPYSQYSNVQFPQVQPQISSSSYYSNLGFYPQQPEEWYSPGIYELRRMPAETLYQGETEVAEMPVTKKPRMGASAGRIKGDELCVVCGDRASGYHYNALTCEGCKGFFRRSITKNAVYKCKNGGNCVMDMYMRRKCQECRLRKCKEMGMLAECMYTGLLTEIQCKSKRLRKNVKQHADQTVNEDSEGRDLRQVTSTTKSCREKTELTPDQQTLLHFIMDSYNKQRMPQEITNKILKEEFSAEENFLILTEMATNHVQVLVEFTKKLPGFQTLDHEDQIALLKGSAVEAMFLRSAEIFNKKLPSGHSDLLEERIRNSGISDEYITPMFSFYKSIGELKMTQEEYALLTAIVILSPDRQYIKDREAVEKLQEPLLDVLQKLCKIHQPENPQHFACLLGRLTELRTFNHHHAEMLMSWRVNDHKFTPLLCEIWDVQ
Outline: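 Readout: reporter transcript levels by RT-PCR with fluorescent capillary electrophoresis, from HepG2 cells transiently transfected with multiplexed cis-regulated reporters and dosed 24 h. Gain- or loss-of-signal fitted versus DMSO negative control.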

[18] = ATG_GRE_CIS: Attagene CIS-FACTORIAL HepG2 Assay for human Glucocorticoid Response Elements (GRE) (AID 2282947); conditions: HepG2 GRE cis-reporter, Attagene multiplex mRNA; AC50: actives raise or lower the signal unless noted; outcome: actives raise or lower the signal unless noted
Outline: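 Cells (HepG2) bearing transfected cis-promoter reporter transcription units were treated with chemical for 24 hours. Reporter mRNA was measured via RT-PCR with capillary electrophoresis, and activity was fitted in both directions relative to DMSO.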

[19] = ATG_ISRE_CIS: Attagene CIS-FACTORIAL HepG2 Assay for human Interferon Regulatory Factor 1 (IRF1) binding to an Interferon-Stimulated Response Element (ISRE) (AID 2282948); conditions: HepG2 ISRE cis-reporter (Attagene), mRNA transcription readout; actives raise or lower the signal
Outline: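 Endogenous transcription factor activity read as reporter transcript abundance via RT-PCR and capillary electrophoresis. HepG2 cells transiently transfected, 24 h chemical exposure. Gain or loss fitted against DMSO baseline.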

[20] = ATG_GATA_CIS: Attagene CIS-FACTORIAL HepG2 Assay for human GATA Binding Protein (AID 2282944); conditions: HepG2 GATA cis-element reporter, Attagene multiplex mRNA; actives raise or lower the signal
Outline: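 Endogenous transcription factor activity was captured through cis-promoter-driven reporters in transfected HepG2 cells. After 24 h exposure, reporter transcripts were quantified by RT-PCR with fluorescent capillary electrophoresis, and responses fitted both directions against DMSO.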

Measured: AC50

O=CC(F)(F)C(F)(F)C(F)(F)F
not listed: [20]
inactive: all other assays above

c1ccc(CNc2ncnc3c2ncn3C2CCCCO2)cc1 (stereo not given)
active: [2] 57 µM
not listed: [13] | [19]
inactive: all other assays above

O=C(Nc1cccc([N+](=O)[O-])c1)c1cc2ccccc2cc1O
active: [2] 0.411 µM | [3] 2.31 µM | [5] 1.17 µM | [7] 2.35 µM | [12] 3.32 µM
not listed: [15] | [20]
inactive: all other assays above

NNc1nc(-c2ccc([N+](=O)[O-])cc2)cs1
active: [3] 10.6 µM | [5] 18.3 µM
not listed: [13] | [20]
inactive: all other assays above

CCc1cccc(CC)c1N(COC)C(=O)CS(=O)(=O)O
not listed: [15]
inactive: all other assays above

COC(O)c1ccccc1 (stereo not given)
active: [12] 18.1 µM
not listed: [16]
inactive: all other assays above

CC(C)[C@@H]1CC[C@@H](C)C[C@H]1O
not listed: [12] | [18]
inactive: all other assays above

O=C(F)C(F)(F)C(F)(F)C(F)(F)C(=O)F
not listed: [13] | [16]
inactive: all other assays above

FC1(F)C=CC(F)(F)C1(F)F
not listed: [20]
inactive: all other assays above

CN(CCO)S(=O)(=O)C(F)(F)C(F)(F)C(F)(F)C(F)(F)C(F)(F)C(F)(F)C(F)(F)C(F)(F)F
not listed: [15] | [20]
inactive: all other assays above

COC(=O)C(F)(F)C(F)(F)C(F)(F)C(F)(F)C(F)(F)F
not listed: [15]
inactive: all other assays above

O=C1c2ccc(O)c(O)c2C(=O)c2c(O)ccc(O)c21
active: [2] 0.0722 µM | [3] 50 µM | [8] 6.45 µM | [12] 13.6 µM
not listed: [15]
inactive: all other assays above

CC(C)CCOCCC(C)C
active: [12] 26.8 µM
not listed: [13] | [19]
inactive: all other assays above
